Test results taken from PubChem BioAssay (NCI).
Compounds without any hit were thinned out: in the full panel of roughly 83,000, 20% have a hit.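 Negative percent growth values reflect cell death: -40 means 40% of the cells present at the start died, and -100 means all died.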 Values without a mark were called inactive. Active and inactive are the calls of the source. The calls were made as follows: active = growth percent below 10; inactive = the rest.

Each molecule was assayed on NCI-H322M lung (assay: NCI-60 one-dose screen, 48 h (100 = growth as untreated, 0 = no growth, -100 = all killed)). Details: 10 µM unless noted.
`COc1cc2c3c(c1)nc(C)n3CCC2` gave a growth of 108%.
For `Cc1sc2c(c1C)c(=O)nc1c(-c3nc4ccccc4s3)n[nH]n12`, the growth was 96.2%.
For `COc1cc2c(cc1OCCCCCN1CCN(c3ncnc4ccccc34)CC1)N=CC1CCCN1C2=O` (centres undefined), the growth was -0.115% (active).
`COc1cc2c(cc1OCCCCN1CCN(CC(=O)Nc3ccc(Cl)cc3C(=O)c3ccccc3Cl)CC1)N=CC1CCCN1C2=O` (centres undefined) was tested, and the growth was -64% (active).
With `CCOC(=O)C1=C(C)NC(=O)NC1c1cc(=O)oc2ccc(C)cc12` (centres undefined) the growth was 98.6%.
In the case of `COc1ccc2nc3cc(Cl)ccc3c(Nc3ccc(N(C)C)cc3)c2c1`, the growth is reported as 109%.
In the case of `C[C@@H](C[C@H](CCO)c1cc(C(F)(F)F)cc(C(F)(F)F)c1)c1ccc2ccccc2c1`, the growth is reported as 99.1%.
With `COc1ccc2c(CCCc3ccc(Cl)cc3Cl)c3[n+](cc2c1OC)CCc1cc2c(cc1-3)OCO2` the growth was 35.9%.
With `COc1cc2c(cc1OCCCCCCN1CCN(c3ncnc4ccccc34)CC1)N=CC1CCCN1C2=O` (centres undefined) the growth was -2.96% (active).
Molecule `c1cc[n+](Cc2c3ccccc3cc3c2ccc2ccccc23)cc1` has a growth of 53.9%.
For `CC(C)[C@@H]1CC[C@]2(CO2)[C@@H]2C(=O)OCC(C(=O)O)=C[C@H]21`, the growth was 8.82% (active).
Molecule `N#Cc1c(NC(=O)c2cccs2)[n+]([O-])c2ccc(F)cc2[n+]1[O-]` has a growth of 99.1%.
Molecule `CC(CCCC(=O)O)c1ccoc1` (centres undefined) has a growth of 99.8%.
`CCCCCCCC(=O)SCC/C=C/[C@@H]1CC(=O)NCc2nc(co2)C2=N[C@@](C)(CS2)C(=O)N[C@@H](C(C)C)C(=O)O1` was tested, and the growth was -18.5% (active).
`Nc1c(C(=O)c2ccccc2)sc2nc(-c3cccs3)ccc12` was tested, and the growth was 51.1%.
`COc1ccc2c(CCCCC(c3ccccc3)c3ccccc3)c3[n+](cc2c1OC)CCc1cc2c(cc1-3)OCO2` showed a growth of 11.1%.
In the case of `CC(C)(C)C(=O)OCOP(=O)(OCOC(=O)C(C)(C)C)C1CCCN(OC(=O)c2ccccc2)C1=O` (centres undefined), the growth is reported as 21.2%.
Work on `O=C(Cc1ccccc1)Nc1nnc(NC2CCN(c3nnc(NC(=O)Cc4ccccc4)s3)CC2)s1` yielded a growth of 35.3%.
With `CCCCCCC1(/C=N/NC(N)=O)NC(=O)NC1=O` (centres undefined) the growth was 102%.
`CC(N)C(Cc1ccc(Cl)cc1)c1ccc(Cl)cc1` (centres undefined) was tested, and the growth was 83.4%.
In the case of `CC(C)[C@@H](C)/C=C/[C@@H](C)[C@H]1CCC2=C3C=CC4=CC(=O)CC[C@]4(C)[C@H]3CC[C@@]21C`, the growth is reported as 93.9%.
For `CCOC(=O)C1=C(C)N=C2Sc3cc(OC(F)(F)F)ccc3N2[C@H]1c1ccccn1`, the growth was 50.2%.
In the case of `COC(=O)[C@]12CC[C@@H](C)[C@H](C)[C@@H]1C1=CC[C@@H]3[C@@]4(C)C(c5cnco5)=C[C@@](C)(CO)C4=CC[C@@]3(C)[C@]1(C)CC2`, the growth is reported as 86.5%.
With `C=C1C(=O)O[C@H]2[C@H]1CC/C(Cn1cc(-c3cc(C)c(C)cc3C)nn1)=C\CC[C@@]1(C)O[C@@H]21` the growth was 68.3%.
With `C=C1C(=O)O[C@H]2[C@H]1CC/C(CNC(=O)c1cc3cc(OC)ccc3[nH]1)=C\CC[C@@]1(C)O[C@@H]21` the growth was 65.4%.
Molecule `C=CCC(=O)N[C@H](/C=C/C(=O)O)Cc1ccc(-c2cc(Cl)cc(Cl)c2)cc1` has a growth of 101%.
Molecule `NN1C(=O)CSC1=S` has a growth of 98.9%.
Work on `CC(=O)C(C(C)=O)C(c1ccccc1)C(C(C)=O)C(C)=O` yielded a growth of 99.7%.
For `COc1cc(NCCN(CC(C)C)CC(C)C)c2ncc(C)cc2c1`, the growth was 82.9%.
`COc1ccc2c(CCC(c3ccccc3)c3ccccc3)c3[n+](cc2c1OC)CCc1cc2c(cc1-3)OCO2` gave a growth of 33.1%.
`O=C1CC(c2ccc3c(c2)OCO3)c2ncn(-c3ccc(Cl)cc3)c2N1` (centres undefined) was tested, and the growth was 51.9%.
`Clc1nc(Cl)c2ncn(CC#CCn3cnc4c(Cl)nc(Cl)nc43)c2n1` showed a growth of 46.6%.
With `COc1ccc(C2CC(=O)c3c(O)c(OC)c(OC)c(OC)c3O2)c(O)c1` (centres undefined) the growth was 51.4%.
Molecule `C[N+](C)(CCOC(c1ccccc1)c1ccccc1)CC(=O)OCc1ccccc1` has a growth of 90.6%.
In the case of `Nc1c2c(c(O)c3c1=C(CO)C=N3)=NCCS2`, the growth is reported as -96% (active).
Molecule `Cc1cccc(NC(=O)[C@@H]2c3ccccc3C(=O)N(c3ccc(Cl)cc3)[C@H]2c2ccc(Cl)cc2)n1` has a growth of 80.8%.
Work on `CC(N)C(Cc1ccccc1)c1ccc(Cl)cc1` (centres undefined) yielded a growth of 95.5%.
For `C=CCCCC(=O)CCC(=O)OCC1O[C@@H](O[C@@H]2C(O)[C@@H](OC(C)=O)C(C)O[C@H]2O[C@H](CC=C)CCCCC)C(O)[C@@H](OC(=O)/C(C)=C/C)[C@@H]1OC(=O)/C=C/c1ccccc1` (some centres undefined), the growth was 39.6%.
`COc1ccc2c(c1OC)C(=O)O[C@@H]2[C@H]1c2c(c(C#CC#Cc3ccc(F)c(F)c3)c3c(c2OC)OCO3)CCN1C` was tested, and the growth was 88.8%.
